Experimental data as given in PubChem BioAssay (NCATS).
Records with an inconclusive call do not appear. Values without a mark were called inactive. Calls of active or inactive are those of the source. The call rests on the fitted dose curve; in most records, active means well fitted cell-killing curve with a large enough effect; inconclusive means small, poorly fitted or top-dose-only effect; inactive means flat fitted curve, though single readings scatter.

Test: Cell Viability - LYMP2-024 (AID 988); further: nearly all actives have a fitted effect of over 60% in size;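 on activity change, negative = cytotoxicity: plate controls were DMSO only for no effect and 92 µM tetraoctylammonium bromide for full effect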
Conditions: LYMP2-024 lymphoblastoid cell viability; series mostly up to 92.2 µM; activity change, negative = cytotoxicity: at the top concentration
Excerpt: NIH Chemical Genomics Center [NCGC]
NIH Molecular Libraries Screening Centers Network [MLSCN]
National Institutes of Environmental Health Sciences [NIEHS]
National Toxicology Program [NTP]
We have developed a 1536-well cell-based assay for quantitative high throughput screening (qHTS) against a number of cell lines to determine in vitro cytotoxicity of small molecules. This particular assay uses a human lymphoblastoid cell line (LYMP2-024) purchased from Coriell Institute for Medical Research.
NCGC Assay Protocol Summary:
The CellTiter-Glo luminescent cell viability assay (Promega) is a homogeneous method to measure the number of viable cells in culture. The end point readout of this assay is based on quantitation of intracellular ATP, an indicator of metabolic activity, using the luciferase reaction. Luciferase catalyzes the oxidation of beetle Luciferin to oxyluciferin and light in the presence of ATP. The luminescent signal is proportional to amount of ATP present.
Using the CellTiter-Glo luminescent cell viability assay, the amount of cellular ATP was measured in the lymphoblastoid cell line with complete culture medium following compound treatment for 24 hours. The assay was performed in opaque white Kalypsys 1536-well plates. In the screen, tetraoctylammonium bromide was used as positive control. Library compounds were measured for their ability to cause acute toxicity in the cell line, as reflected by a decrease in intracellular ATP levels, in a concentration-dependent manner. […] AC50 values were determined from concentration-response data modeled with the standard Hill equation.
qHTS protocol for CellTiter Glo lymphoblastoid cellular assay
[Step] [Parameter] [Value] [Description]
1. Reagent; 5 uL; 2500 lymphoblastoid cells/well
2. Time; 5 hr; 37 C incubation
4. Controls; 23 nL; Tetraoctylammonium bromide 6.4pM to 92 uM
5. Time; 24 hr; 37 C incubation
6. Reagent; 5 uL; CellTiter Glo reagent
7. Time; 30 min; Room Temperature
8. Detection; Luminescence; Viewlux plate reader
Keywords: cell viability, cytotoxicity, lymphoblastoid cell line, luminescence, NTPHTS, NTPHTS_NCGC, NIEHS, DSSTox, MLSMR, MLSCN, NIH Roadmap, qHTS, NCGC
Potency means the concentration at half of the fitted maximal effect.

SMILES	activity change, negative = cytotoxicity [%]	Potency
NCC(O)c1ccc(O)cc1 (stereo unspecified)	-14.8	–
CC(=O)Oc1ccccc1C(=O)Nc1ncc([N+](=O)[O-])s1	–	39.8 µM (active)
CCOP(=S)(OCC)Oc1cc(C)nc(C(C)C)n1	-11.6	–
CCCC(C)(COC(N)=O)COC(=O)NC(C)C (stereo unspecified)	-8.62	–
OCCOc1ccccc1	-2.04	–
c1ccc2c(c1)Nc1ccccc1S2	-2.6	–
Oc1cccc2cccnc12	–	7.94 µM (active)
CNCC(O)c1ccc(O)cc1 (stereo unspecified)	-4.63	–
N[C@@H](Cc1ccc(N(CCCl)CCCl)cc1)C(=O)O	–	20 µM (active)
Oc1ccccc1-c1ccccc1	-21.4	–
Oc1ccc(Cl)cc1Cc1ccccc1	-13.2	–
